# Columns and labels:
# Assay in all cases: DAPPL (digital affinity profiling via proximity ligation, sequencing); 10 mM Tris-HCl pH 7.5, 50 mM NaCl, 1 mM DTT, 4% glycerol, room temperature, 30 min; GST-TFs on glutathione beads, 16-mer random dsDNA library, 0.1% formaldehyde crosslink after washing; high values mean tight binding
# FEV = target: T1, FEV (Homo sapiens, UniProt Q99581 1-238); settings: protein: recombinant; tags: N-terminal GST; dsDNA, one strand shown
# T1 sequence: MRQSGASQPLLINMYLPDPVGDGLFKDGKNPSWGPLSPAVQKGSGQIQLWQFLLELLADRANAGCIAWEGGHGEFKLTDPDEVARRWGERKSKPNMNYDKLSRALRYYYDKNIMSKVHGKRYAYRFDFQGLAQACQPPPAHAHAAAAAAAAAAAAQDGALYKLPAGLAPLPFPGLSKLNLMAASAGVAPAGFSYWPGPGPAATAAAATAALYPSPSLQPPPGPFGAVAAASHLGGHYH
# Summary of the method: (§1)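 Binding signal is each hexamer's read frequency for a factor divided by its frequency in the tag-only sample. The factors were GST-fused human transcription factors from yeast, captured on glutathione beads, DNA-barcoded and pooled with that sample. Pools were incubated with 200 nmole of a random double-stranded 16-mer DNA library in Tris/NaCl/DTT/glycerol buffer at room temperature for 30 min, then washed, crosslinked with 0.1% formaldehyde, proximity-ligated with BsaI/T4 ligase (1 h, 37 °C), PCR-amplified and sequenced on an Illumina NextSeq500.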
# ETV5 = ETV5 (Homo sapiens, UniProt P41161 1-510); settings: protein: recombinant; tags: N-terminal GST; dsDNA, one strand shown
# ETV5, sequence (P41161 whole entry): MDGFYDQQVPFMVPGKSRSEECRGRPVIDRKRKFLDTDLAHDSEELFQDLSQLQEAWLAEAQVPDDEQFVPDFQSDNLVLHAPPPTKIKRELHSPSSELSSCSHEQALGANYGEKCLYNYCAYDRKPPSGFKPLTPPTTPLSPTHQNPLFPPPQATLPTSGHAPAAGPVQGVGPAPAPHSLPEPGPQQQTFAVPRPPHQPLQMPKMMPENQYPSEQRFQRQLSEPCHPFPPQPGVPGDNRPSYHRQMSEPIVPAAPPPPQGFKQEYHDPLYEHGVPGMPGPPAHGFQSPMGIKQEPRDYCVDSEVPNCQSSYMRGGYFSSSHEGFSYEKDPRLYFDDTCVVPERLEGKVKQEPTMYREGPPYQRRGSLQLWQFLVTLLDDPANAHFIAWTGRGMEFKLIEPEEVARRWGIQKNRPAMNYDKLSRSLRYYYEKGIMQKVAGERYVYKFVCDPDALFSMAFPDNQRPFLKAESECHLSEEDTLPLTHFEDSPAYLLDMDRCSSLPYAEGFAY
# Summary of the method: as §1
# HSF1 = HSF1 (Homo sapiens, UniProt Q00613 1-529); settings: protein: recombinant; tags: N-terminal GST; chain copies: 3; dsDNA, one strand shown
# HSF1, sequence (Q00613 whole entry): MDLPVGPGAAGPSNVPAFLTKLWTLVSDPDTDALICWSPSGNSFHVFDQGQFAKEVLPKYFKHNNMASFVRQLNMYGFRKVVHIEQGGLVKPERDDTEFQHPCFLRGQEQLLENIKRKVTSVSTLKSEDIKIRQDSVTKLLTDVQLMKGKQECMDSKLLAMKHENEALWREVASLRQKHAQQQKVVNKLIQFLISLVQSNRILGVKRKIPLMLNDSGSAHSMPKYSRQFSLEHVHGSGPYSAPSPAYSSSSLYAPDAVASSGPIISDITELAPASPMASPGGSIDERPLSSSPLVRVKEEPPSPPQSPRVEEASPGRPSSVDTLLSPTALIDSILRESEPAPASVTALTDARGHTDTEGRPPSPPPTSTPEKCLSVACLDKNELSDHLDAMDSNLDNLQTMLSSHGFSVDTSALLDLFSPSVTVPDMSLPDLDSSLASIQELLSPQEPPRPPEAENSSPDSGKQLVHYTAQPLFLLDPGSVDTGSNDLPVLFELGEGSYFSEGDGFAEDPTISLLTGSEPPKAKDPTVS
# Summary of the method: as §1
# SPIC = target: T2, SPIC (Homo sapiens, UniProt Q8N5J4 1-248); settings: protein: recombinant; tags: N-terminal GST; dsDNA, one strand shown
# T2 sequence: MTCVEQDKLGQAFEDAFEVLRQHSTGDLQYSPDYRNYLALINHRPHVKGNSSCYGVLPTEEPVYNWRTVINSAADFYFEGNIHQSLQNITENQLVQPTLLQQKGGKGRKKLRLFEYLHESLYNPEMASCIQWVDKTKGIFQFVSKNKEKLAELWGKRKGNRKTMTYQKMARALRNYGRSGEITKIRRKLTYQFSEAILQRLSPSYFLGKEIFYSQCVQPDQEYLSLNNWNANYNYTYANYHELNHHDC
# Summary of the method: as §1
# ELF4 = ELF4 (Homo sapiens, UniProt Q99607 1-663); settings: protein: recombinant; tags: N-terminal GST; dsDNA, one strand shown
# ELF4, sequence (Q99607 whole entry): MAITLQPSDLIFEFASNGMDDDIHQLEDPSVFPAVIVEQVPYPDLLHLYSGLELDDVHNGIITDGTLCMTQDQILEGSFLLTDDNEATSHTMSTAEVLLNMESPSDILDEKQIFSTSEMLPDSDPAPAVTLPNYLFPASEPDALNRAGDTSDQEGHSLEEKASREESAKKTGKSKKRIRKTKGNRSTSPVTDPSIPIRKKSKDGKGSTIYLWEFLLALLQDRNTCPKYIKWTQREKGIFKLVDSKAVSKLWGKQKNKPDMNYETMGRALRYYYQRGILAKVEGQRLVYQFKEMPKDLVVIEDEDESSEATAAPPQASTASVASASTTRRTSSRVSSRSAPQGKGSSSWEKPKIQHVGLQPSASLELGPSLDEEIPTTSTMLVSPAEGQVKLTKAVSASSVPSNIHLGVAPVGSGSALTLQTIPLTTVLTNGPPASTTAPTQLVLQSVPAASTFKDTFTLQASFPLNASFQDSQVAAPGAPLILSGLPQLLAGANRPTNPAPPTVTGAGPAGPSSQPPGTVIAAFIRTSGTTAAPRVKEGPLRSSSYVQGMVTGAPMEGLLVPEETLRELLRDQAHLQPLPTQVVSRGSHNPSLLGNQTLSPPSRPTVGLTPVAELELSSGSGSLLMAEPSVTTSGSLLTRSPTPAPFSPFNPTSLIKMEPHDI
# Summary of the method: as §1
# ELK4 = target: T3, ELK4 (Homo sapiens, UniProt P28324-2 1-405); settings: protein: recombinant; tags: N-terminal GST; dsDNA, one strand shown
# T3 sequence: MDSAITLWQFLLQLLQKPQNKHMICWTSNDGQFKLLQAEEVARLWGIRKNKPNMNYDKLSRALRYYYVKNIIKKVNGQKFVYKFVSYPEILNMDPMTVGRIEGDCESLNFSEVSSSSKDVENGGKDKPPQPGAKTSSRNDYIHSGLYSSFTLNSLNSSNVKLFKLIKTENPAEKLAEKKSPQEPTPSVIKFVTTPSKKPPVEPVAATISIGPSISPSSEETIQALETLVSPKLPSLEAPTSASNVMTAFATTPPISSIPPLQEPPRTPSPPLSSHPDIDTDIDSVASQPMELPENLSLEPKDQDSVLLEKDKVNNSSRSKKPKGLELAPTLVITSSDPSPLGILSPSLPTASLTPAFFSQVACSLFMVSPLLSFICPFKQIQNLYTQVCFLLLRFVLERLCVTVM
# Summary of the method: as §1
# ETV2 = target: T4, ETV2 (Homo sapiens, UniProt O00321 1-342); settings: protein: recombinant; tags: N-terminal GST; dsDNA, one strand shown
# T4 sequence: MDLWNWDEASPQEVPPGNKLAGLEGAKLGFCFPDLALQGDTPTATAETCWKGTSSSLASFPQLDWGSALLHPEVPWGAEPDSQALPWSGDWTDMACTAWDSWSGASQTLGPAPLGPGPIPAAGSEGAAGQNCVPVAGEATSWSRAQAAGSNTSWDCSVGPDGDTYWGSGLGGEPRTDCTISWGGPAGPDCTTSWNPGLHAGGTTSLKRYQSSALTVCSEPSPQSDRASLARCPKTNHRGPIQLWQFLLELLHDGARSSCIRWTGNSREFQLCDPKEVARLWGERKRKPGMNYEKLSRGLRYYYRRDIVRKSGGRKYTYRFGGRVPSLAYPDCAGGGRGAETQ
# Summary of the method: as §1
# ELF3 = target: T5, ELF3 (Homo sapiens, UniProt P78545 1-371); settings: protein: recombinant; tags: N-terminal GST; dsDNA, one strand shown
# T5 sequence: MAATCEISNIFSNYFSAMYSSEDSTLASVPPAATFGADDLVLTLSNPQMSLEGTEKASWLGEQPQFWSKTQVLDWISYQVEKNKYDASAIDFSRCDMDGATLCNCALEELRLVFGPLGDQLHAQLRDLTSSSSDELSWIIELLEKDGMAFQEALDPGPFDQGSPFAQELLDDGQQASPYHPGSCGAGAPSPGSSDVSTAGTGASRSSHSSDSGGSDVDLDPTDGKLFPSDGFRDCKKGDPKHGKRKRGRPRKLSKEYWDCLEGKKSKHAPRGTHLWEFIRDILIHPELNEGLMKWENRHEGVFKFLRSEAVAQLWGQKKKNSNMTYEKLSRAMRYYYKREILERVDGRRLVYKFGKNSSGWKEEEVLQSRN
# Summary of the method: as §1
# CRX = CRX (Homo sapiens, UniProt O43186 1-299); settings: protein: recombinant; tags: N-terminal GST; dsDNA, one strand shown
# CRX, sequence (O43186 whole entry): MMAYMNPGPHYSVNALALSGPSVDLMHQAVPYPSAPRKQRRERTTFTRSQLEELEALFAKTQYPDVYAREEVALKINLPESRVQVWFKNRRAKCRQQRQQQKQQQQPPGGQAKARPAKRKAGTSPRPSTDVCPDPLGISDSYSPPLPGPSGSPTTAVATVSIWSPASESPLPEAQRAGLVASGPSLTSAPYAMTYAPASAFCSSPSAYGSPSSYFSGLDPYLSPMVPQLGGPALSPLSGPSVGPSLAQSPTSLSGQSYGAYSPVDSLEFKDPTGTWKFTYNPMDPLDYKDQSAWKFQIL
# Summary of the method: as §1
# ETV1 = ETV1 (Homo sapiens, UniProt P50549 1-477); settings: protein: recombinant; tags: N-terminal GST; dsDNA, one strand shown
# ETV1, sequence (P50549 whole entry): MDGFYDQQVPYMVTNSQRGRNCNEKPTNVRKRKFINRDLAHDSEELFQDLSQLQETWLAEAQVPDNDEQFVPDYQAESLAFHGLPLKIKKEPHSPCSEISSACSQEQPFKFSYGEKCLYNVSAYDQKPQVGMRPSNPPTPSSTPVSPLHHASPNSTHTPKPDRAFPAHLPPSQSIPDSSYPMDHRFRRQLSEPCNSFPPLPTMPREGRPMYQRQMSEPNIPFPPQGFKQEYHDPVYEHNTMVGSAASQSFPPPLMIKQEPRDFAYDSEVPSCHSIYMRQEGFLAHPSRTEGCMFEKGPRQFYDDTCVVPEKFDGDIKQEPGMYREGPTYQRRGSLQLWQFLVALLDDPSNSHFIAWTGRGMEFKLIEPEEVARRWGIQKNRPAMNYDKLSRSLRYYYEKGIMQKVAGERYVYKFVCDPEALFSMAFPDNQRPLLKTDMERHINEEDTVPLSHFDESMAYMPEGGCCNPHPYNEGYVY
# Summary of the method: as §1
# ERF = target: T6, ERF (Homo sapiens, UniProt P50548 1-548); settings: protein: recombinant; tags: N-terminal GST; dsDNA, one strand shown
# T6 sequence: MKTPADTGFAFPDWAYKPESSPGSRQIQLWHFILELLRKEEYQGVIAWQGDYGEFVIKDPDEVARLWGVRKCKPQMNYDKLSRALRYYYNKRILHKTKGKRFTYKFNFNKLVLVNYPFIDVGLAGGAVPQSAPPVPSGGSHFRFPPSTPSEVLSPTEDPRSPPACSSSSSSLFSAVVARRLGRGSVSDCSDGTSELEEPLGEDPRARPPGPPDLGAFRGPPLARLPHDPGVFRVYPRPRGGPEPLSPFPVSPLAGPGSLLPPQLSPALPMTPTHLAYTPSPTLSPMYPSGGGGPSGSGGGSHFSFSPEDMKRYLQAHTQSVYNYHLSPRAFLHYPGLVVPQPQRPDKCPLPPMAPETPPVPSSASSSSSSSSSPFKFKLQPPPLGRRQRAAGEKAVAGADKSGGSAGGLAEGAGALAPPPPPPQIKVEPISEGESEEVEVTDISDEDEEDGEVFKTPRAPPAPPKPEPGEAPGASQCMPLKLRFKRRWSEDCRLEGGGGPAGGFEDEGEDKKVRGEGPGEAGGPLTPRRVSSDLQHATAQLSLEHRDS
# Summary of the method: as §1
# ETV3L = target: T7, ETV3L (Homo sapiens, UniProt Q6ZN32 1-361); settings: protein: recombinant; tags: N-terminal GST; dsDNA, one strand shown
# T7 sequence: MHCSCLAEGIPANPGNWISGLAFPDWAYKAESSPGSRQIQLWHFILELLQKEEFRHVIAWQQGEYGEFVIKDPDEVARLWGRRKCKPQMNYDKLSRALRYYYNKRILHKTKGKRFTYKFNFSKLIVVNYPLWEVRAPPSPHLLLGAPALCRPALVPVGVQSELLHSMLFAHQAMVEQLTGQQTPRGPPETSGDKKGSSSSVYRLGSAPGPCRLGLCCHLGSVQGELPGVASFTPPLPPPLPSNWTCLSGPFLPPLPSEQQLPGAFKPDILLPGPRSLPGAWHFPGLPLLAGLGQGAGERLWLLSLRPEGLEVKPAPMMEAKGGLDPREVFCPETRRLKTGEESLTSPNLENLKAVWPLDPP
# Summary of the method: as §1
# ETS2 = target: T8, ETS2 (Homo sapiens, UniProt P15036 1-469); settings: protein: recombinant; tags: N-terminal GST; dsDNA, one strand shown
# T8 sequence: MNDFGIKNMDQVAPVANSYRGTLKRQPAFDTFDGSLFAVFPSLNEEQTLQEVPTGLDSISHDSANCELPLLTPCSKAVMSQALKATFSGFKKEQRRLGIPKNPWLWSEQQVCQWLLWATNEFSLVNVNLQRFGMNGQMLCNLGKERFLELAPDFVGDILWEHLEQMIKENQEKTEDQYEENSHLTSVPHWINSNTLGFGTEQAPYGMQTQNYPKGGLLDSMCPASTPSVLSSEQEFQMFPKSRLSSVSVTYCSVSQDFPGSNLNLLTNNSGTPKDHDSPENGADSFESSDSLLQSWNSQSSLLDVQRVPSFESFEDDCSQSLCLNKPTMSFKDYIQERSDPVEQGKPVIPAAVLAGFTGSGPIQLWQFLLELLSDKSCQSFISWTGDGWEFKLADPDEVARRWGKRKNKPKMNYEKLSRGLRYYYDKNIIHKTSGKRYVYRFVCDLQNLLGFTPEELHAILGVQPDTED
# Summary of the method: as §1
# SPDEF = target: T9, SPDEF (Homo sapiens, UniProt O95238 1-335); settings: protein: recombinant; tags: N-terminal GST; dsDNA, one strand shown
# T9 sequence: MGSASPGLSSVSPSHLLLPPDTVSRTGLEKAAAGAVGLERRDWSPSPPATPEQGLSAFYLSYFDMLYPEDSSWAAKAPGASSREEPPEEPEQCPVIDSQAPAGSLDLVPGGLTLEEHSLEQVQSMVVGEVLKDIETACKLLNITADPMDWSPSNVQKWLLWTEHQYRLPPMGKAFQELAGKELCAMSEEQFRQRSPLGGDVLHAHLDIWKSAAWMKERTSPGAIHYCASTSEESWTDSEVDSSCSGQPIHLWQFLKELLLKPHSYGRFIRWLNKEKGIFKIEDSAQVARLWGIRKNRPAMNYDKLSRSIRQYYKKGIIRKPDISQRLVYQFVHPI
# Summary of the method: as §1
# ETV7 = target: T10, ETV7 (Homo sapiens, UniProt Q9Y603 1-341); settings: protein: recombinant; tags: N-terminal GST; dsDNA, one strand shown
# T10 sequence: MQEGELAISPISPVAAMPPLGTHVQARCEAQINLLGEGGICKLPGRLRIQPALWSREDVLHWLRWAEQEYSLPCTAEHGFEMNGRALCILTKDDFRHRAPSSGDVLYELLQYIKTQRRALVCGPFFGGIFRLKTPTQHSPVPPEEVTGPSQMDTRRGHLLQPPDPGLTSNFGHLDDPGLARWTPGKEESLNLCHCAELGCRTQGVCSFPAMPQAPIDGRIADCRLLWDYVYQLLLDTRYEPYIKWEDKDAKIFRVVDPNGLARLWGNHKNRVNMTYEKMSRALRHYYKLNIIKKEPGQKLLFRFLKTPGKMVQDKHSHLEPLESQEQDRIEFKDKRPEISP
# Summary of the method: as §1
# ELF5 = target: T11, ELF5 (Homo sapiens, UniProt Q9UKW6-2 1-255); settings: protein: recombinant; tags: N-terminal GST; dsDNA, one strand shown
# T11 sequence: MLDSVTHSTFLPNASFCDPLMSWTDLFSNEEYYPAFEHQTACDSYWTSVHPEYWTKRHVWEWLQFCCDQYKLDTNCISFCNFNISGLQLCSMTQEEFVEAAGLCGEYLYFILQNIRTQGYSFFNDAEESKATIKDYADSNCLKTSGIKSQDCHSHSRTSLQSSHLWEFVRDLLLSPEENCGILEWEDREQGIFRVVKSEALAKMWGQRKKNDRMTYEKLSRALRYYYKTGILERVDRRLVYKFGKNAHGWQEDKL
# Summary of the method: as §1
# ETV3 = target: T12, ETV3 (Homo sapiens, UniProt P41162-2 1-143); settings: protein: recombinant; tags: N-terminal GST; dsDNA, one strand shown
# T12 sequence: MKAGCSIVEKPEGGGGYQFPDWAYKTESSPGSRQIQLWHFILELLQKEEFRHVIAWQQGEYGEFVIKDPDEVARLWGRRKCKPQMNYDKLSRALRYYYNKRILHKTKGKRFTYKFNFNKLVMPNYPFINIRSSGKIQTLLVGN
# Summary of the method: as §1
# ETV6 = ETV6 (Homo sapiens, UniProt P41212 1-452); settings: protein: recombinant; tags: N-terminal GST; dsDNA, one strand shown
# ETV6, sequence (P41212 whole entry): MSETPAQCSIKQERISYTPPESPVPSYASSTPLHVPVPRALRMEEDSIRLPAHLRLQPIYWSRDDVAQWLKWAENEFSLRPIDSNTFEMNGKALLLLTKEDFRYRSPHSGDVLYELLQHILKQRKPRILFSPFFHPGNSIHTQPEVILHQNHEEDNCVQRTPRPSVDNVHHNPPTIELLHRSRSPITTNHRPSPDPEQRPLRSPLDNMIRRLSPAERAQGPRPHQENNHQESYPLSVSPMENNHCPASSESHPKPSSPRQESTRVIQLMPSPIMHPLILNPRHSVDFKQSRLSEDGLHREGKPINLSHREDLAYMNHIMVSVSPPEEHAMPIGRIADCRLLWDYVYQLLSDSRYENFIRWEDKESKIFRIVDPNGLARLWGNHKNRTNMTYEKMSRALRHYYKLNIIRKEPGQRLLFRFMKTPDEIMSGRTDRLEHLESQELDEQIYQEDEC
# Summary of the method: as §1
sequence,measurement,setting,value
CTCCGA,binding signal,FEV,"1.4 fold enrichment (6-mer frequency, TF over GST control)"
same,binding signal,ETV5,"1.3 fold enrichment (6-mer frequency, TF over GST control)"
same,binding signal,HSF1,"1.49 fold enrichment (6-mer frequency, TF over GST control)"
same,binding signal,SPIC,"1.51 fold enrichment (6-mer frequency, TF over GST control)"
same,binding signal,ELF4,"1.41 fold enrichment (6-mer frequency, TF over GST control)"
same,binding signal,ELK4,"1.36 fold enrichment (6-mer frequency, TF over GST control)"
same,binding signal,ETV2,"1.19 fold enrichment (6-mer frequency, TF over GST control)"
same,binding signal,ELF3,"1.2 fold enrichment (6-mer frequency, TF over GST control)"
same,binding signal,CRX,"1.3 fold enrichment (6-mer frequency, TF over GST control)"
same,binding signal,ETV1,"1.24 fold enrichment (6-mer frequency, TF over GST control)"
same,binding signal,ERF,"1.41 fold enrichment (6-mer frequency, TF over GST control)"
same,binding signal,ETV3L,"1.38 fold enrichment (6-mer frequency, TF over GST control)"
same,binding signal,ETS2,"1.35 fold enrichment (6-mer frequency, TF over GST control)"
same,binding signal,SPDEF,"1.36 fold enrichment (6-mer frequency, TF over GST control)"
same,binding signal,ETV7,"1.24 fold enrichment (6-mer frequency, TF over GST control)"
same,binding signal,ELF5,"1.23 fold enrichment (6-mer frequency, TF over GST control)"
same,binding signal,ETV3,"1.3 fold enrichment (6-mer frequency, TF over GST control)"
same,binding signal,ETV6,"1.33 fold enrichment (6-mer frequency, TF over GST control)"
